Reference: PubChem BioAssay (NCI)
The panel holds about 83,000 compounds, 20% with a hit somewhere; the sample as a whole holds those more often.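 Assay: single dose, 48 h. Readout: percent growth (0 = no net growth; negative = cell death). Active: <10.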 Unmarked numbers belong to inactive results. Activity calls are given as the source filed them.

What was measured:
Assay in all cases: NCI-60 one-dose screen, 48 h (100 = growth as untreated, 0 = no growth, -100 = all killed)
Details in all cases: 10 µM unless noted
HCT-15 colon = tested on: HCT-15 colon
HT29 colon = tested on: HT29 colon
SNB-75 CNS = tested on: SNB-75 CNS
SNB-19 CNS = tested on: SNB-19 CNS
U251 CNS = tested on: U251 CNS
PC-3 prostate = tested on: PC-3 prostate
SK-MEL-5 melanoma = tested on: SK-MEL-5 melanoma
UACC-62 melanoma = tested on: UACC-62 melanoma
LOX IMVI melanoma = tested on: LOX IMVI melanoma
SK-MEL-28 melanoma = tested on: SK-MEL-28 melanoma

Row | SMILES | growth (HCT-15 colon) | growth (HT29 colon) | growth (SNB-75 CNS) | growth (SNB-19 CNS) | growth (U251 CNS) | growth (PC-3 prostate) | growth (SK-MEL-5 melanoma) | growth (UACC-62 melanoma) | growth (LOX IMVI melanoma) | growth (SK-MEL-28 melanoma)
1 | Cc1ccc(CS/C(=C\c2ccc([N+](=O)[O-])cc2)C(=O)c2ccc(F)cc2)cc1 | -6.39% (active) | -20.1% (active) | 79.8% | 34.6% | -20.4% (active) | 40.9% | 62.7% | 30.9% | -4.93% (active) | 93.5%
2 | COc1ccc(/C=C(/C(=O)N2CCCC2)c2cc(OC)c(OC)c(OC)c2)cc1 | 39.6% | 11.6% | 32% | 46.8% | 25.1% | 26.3% | 15% | 44.1% | 54.2% | 73.9%
3 | C=C(C)[C@@H]1CC[C@]2(C(=O)NCCCO)CC[C@]3(C)[C@H](CC[C@@H]4[C@@]5(C)CCCNC(C)(C)[C@@H]5CC[C@]43C)[C@@H]12 | 68.6% | 7.18% (active) | 72.2% | 85.4% | 53.7% | 49.2% | 13% | 83.8% | 78.7% | 51.3%
4 | COCCc1n(Cc2ccc3ccccc3c2)c2ccccc2[n+]1Cc1ccc2ccccc2c1 | 7.25% (active) | -61.3% (active) | -39.7% (active) | -73.8% (active) | -89.8% (active) | -14.5% (active) | -97.5% (active) | -89.3% (active) | -92.5% (active) | -46.4% (active)
5 | C=C(C)[C@@H]1CC[C@]2(C(=O)OCCOCCOCC[P+](c3ccccc3)(c3ccccc3)c3ccccc3)CC[C@]3(C)[C@H](CC[C@@H]4[C@@]5(C)CC[C@H](OC(=O)C(Cl)Cl)C(C)(C)[C@@H]5CC[C@]43C)[C@@H]12 | 11.1% | 5.74% (active) | 8.83% (active) | 17.6% | -5.68% (active) | -23.4% (active) | -99.1% (active) | -39.3% (active) | -91.3% (active) | -43.9% (active)
6 | COC(=O)CCc1cc(O)c2c(c1)[C@@H](C(=O)OC)[C@H](c1ccc(O)c(O)c1)O2 | 50.3% | 95% | 71.2% | 74.9% | 71% | 85.5% | 76.4% | 66% | 63.4% | 73.8%
7 | O=C(Nc1nc(-c2ccccc2Cl)cs1)c1cc(-c2ccc(Br)cc2)nc2ccccc12 | 61.6% | 37.4% | 96.8% | 71% | 46.1% | 43.1% | 27.9% | 48.8% | 50% | 80.3%
8 | COC1=CC=CC2(OC)C3(O)CCCc4cccc(c43)N3C(=O)COC132 (stereo not given) | 103% | 97.2% | 84.2% | 101% | 97.3% | 95.4% | 104% | 92% | 97.7% | 111%
9 | O=C(/C(=C/c1ccc([N+](=O)[O-])cc1)SCc1ccc(Cl)cc1)c1ccc(F)cc1 | -16.5% (active) | -2.26% (active) | 82.3% | 35.6% | -9.2% (active) | 41.4% | 69.9% | 33.8% | -18.3% (active) | 95.8%
10 | C=C1C(=O)O[C@H]2[C@H]1CC/C(COC(=O)c1cc3ccccc3o1)=C\CC[C@@]1(C)O[C@@H]21 | -68.6% (active) | -49.6% (active) | 76.5% | 16.7% | 15.4% | -8.8% (active) | 7.03% (active) | -37.7% (active) | -89.3% (active) | -48% (active)
11 | CC(C)(C)c1ccc2oc(=O)n(SC(Cl)(Cl)Cl)c2c1 | 99.1% | 90.4% | 98.1% | 112% | 104% | 99.3% | 107% | 109% | 93.4% | 112%
12 | O=C(Nc1nc2ccc(C(F)(F)F)cc2s1)c1cc(Cl)ccc1O | 7.56% (active) | -18% (active) | 16.8% | 20.5% | 8.44% (active) | 7.15% (active) | -46.1% (active) | 13.3% | 5.71% (active) | 26.6%
13 | Nc1c(C(=O)Nc2cccc3ccccc23)sc2nc3c(cc12)COCC3 | 32.2% | 12.4% | 30.9% | 33.4% | 30% | 53.5% | 31% | 30.2% | 42.7% | 60.6%
14 | COc1ccc(C2N(c3cc(OC)c(OC)c(OC)c3)C(=O)C2(F)F)cc1F (stereo not given) | 19.4% | 11.2% | 64.7% | 52.9% | 41.6% | 35.9% | 8.08% (active) | 55.5% | 27.1% | 77.2%
15 | O=C(Nc1nccs1)c1noc2ccccc12 | 92.8% | 99.5% | 87.9% | 93.5% | 98.5% | 80% | 91.5% | 88% | 95.8% | 103%
16 | COc1ccc(-c2cn(-c3ccc(Cl)cc3)c(=S)[nH]2)cc1OC | 63.4% | 44.2% | 111% | 90.6% | 75% | 72.4% | 41.7% | 72.5% | 0.188% (active) | 92.4%
17 | Clc1ccc2c(NCCCNC3CCCCC3)ccnc2c1 | 84.8% | 48.1% | 89.8% | 110% | 93.8% | 87.3% | 99.9% | 111% | 96.7% | 116%
18 | COc1ccc2nc3c(n2c1)C(=O)C(=O)c1ccccc1-3 | -60.2% (active) | 64% | -54.4% (active) | -30.9% (active) | -59.4% (active) | 22.3% | -99.5% (active) | -91.1% (active) | -68.4% (active) | -83.2% (active)
19 | COc1ccc2c(c1)OC13Oc4cc(OC)ccc4C=C1CCCCC3=C2 | 92.6% | 71.5% | 89.8% | 106% | 89.7% | 69.6% | 91.5% | 89.4% | 99.8% | 111%
20 | CCCNc1nc(C)[nH]c(=O)c1S | 96.5% | 108% | 91.2% | 93.1% | 95% | 87.4% | 110% | 113% | 91% | 114%
21 | N#CC1(C#N)C2=C(CCCC2)NC(c2c(F)cccc2Cl)C1(C#N)C#N (stereo not given) | 66.9% | 17.3% | 51.1% | 69.2% | 60.7% | 72.1% | 63.9% | 40.8% | 53.4% | 65.8%
22 | N#Cc1c(-c2ccc(F)cc2)nc(N/N=C/c2c[nH]c3ccccc23)nc1N1CCOCC1 | 8.42% (active) | 18% | 62.5% | 89.7% | 32.2% | 49.9% | 37.1% | 61.8% | 20.6% | 4.29% (active)
23 | Nc1ccc2c(c1)C(=O)C(=O)c1c-2nc2ccccn12 | -29.8% (active) | 76.1% | 37.5% | 9.2% (active) | 9.14% (active) | 24% | -99.8% (active) | -85.3% (active) | -12.7% (active) | -28.9% (active)
24 | NC[C@@H]1CCN(c2cc3c(cc2F)c(=O)n(N)c(=O)n3Cc2ccc(-c3ccccc3)cc2)C1 | 50.1% | 30.4% | 77.9% | 102% | 64.5% | 71.4% | 72.4% | 94.6% | 78.9% | 113%
25 | C/C(=C\c1cnc(C)s1)[C@@H]1C[C@@H]2O[C@@H]2CCC[C@H](C)[C@H](O)[C@@H](C)C(=O)C(C)(C)[C@@H](O)CC(=O)O1 | 23% | 8.92% (active) | -1.96% (active) | 44% | 24.5% | 34.2% | 34.3% | 51% | 46.4% | 75.1%
26 | Cc1nccc2c3ccc(OCc4cn(-c5ccccc5)nn4)cc3n(CCCc3ccccc3)c12 | 56.9% | 38.5% | 73.8% | 79.3% | 76.8% | 65.1% | 80.4% | 83.3% | 81.3% | 99%
